PubChem BioAssay

Assay: MM1S cell viability effects, profiling panel, calcein-AM fluorescence, 48 h, basal (AID 1165);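 also: viability of MM1S multiple myeloma cells under basal unstimulated conditions; test concentration not given here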
Details: higher = more signal

Row | SMILES | z-score
1 | CC(C)(C)OC(=O)CC[C@]1(C(=O)N2CCCCC2)COC(c2ccc(OCCCO)cc2)=N1 | -0.0601
2 | O=C1[C@@]23C=C(Br)[C@H](C[C@@H]2COC3)[C@@]12CO2 | -2.27
3 | O=C1C[C@@](C(=O)NCc2ccccc2)(c2ccc([N+](=O)[O-])cc2)[C@@H](c2ccc(CO)cc2I)N1CC12CC3CC(CC(C3)C1)C2 | -2.99
4 | O=C1C[C@@](C(=O)NCC(F)(F)F)(c2ccc([N+](=O)[O-])cc2)[C@@H](c2ccc(CO)cc2)N1CC12CC3CC(CC(C3)C1)C2 | -2.72
5 | CN1C(=O)C2C=CC(C(O)c3ccc(I)cc3)N(Nc3ccccc3)C2C1=O (stereo not given) | -0.521
6 | COc1cc(C(O)C2C=CC3C(=O)N(Cc4ccccc4)C(=O)C3N2n2cnnc2)cc(OC)c1OC (stereo not given) | 0.599
7 | C=C(COC)/C(=C/C[C@@H](OC(=O)c1ccncc1)c1ccccc1OCCO)c1cc(C(=O)OC)ccc1OC | -3.29
8 | CC(C)C[C@@H]1NC(=O)[C@@]23C(=O)N[C@@H](Cc4ccccc4)C2[C@H](C)[C@@]2(C)O[C@H]2C3/C=C/C/C=C\CNC(=O)[C@@H](C)NC1=O (stereo not given in full) | 0.761
9 | CCCNC(=O)[C@@]1(Sc2ccc(C)cc2)CC(=O)N(C(C)C)[C@@H]1c1ccc(CO)cc1I | -2.65
10 | CN1C(=O)C2C(C1=O)C1C=C(CCCO)C2C(c2cccs2)N1Cc1cc2c(cc1Br)OCO2 (stereo not given) | -0.635
11 | C=C(CCCC)/C(=C/C[C@H](OC(C)=O)c1ccc(OCCO)cc1)c1cc(C(=O)OC)ccc1OC | -2.88
12 | COC(=O)[C@@]1(Cc2ccc(OC)cc2)[C@H]2c3cc(C(=O)N4CCCC4)n(Cc4ccc(OC(F)(F)F)cc4)c3C[C@H]2CN1C(=O)c1ccccc1 | -0.889
13 | CS(=O)(=O)CCOC(=O)C1=CC(CCCO)=CC(C2CC2)N(Cc2cccc(OC(F)(F)F)c2)C=C1C(=O)OCCS(C)(=O)=O (stereo not given) | -2.98
14 | COC(=O)C1=CC(CCCO)=CC(C)N(Cc2cccc(OC(F)(F)F)c2)C=C1C(=O)OC (stereo not given) | 0.403
15 | [N-]=[N+]=NCc1ccccc1[C@@H]1OC(c2ccc(OCCCO)cc2)=N[C@]1(Cc1ccccc1)C(=O)NCCN1CCOCC1 | -0.887
16 | CC(C)C(=C=CC[C@@H](O)c1cccc(OCCO)c1)C[C@@H](O)c1ccccn1 | -0.0369
17 | O=C(NCC(O)CO)[C@@]1(CCS(=O)(=O)c2ccccc2)COC(c2ccc(OCCCO)cc2)=N1 (stereo not given in full) | -1.29
18 | CCOC(=O)C1=C[C@@H](c2ccccc2)N(S(=O)(=O)c2ccc(C)cc2)[C@H]1c1ccccc1 | -1.14

Row | SMILES | z-score
19 | CC(C)OC(=O)CC(=O)CC(O)c1ccc([N+](=O)[O-])cc1 (stereo not given) | 0.772
20 | COC(=O)C1N=C(c2ccc(OCCCO)cc2)N(c2ccccc2)O1 (stereo not given) | -0.943
21 | NC(=O)NCC#Cc1ccc2c(c1)[C@]1(C(=O)N2)[C@H](C(=O)N2CCN(c3ncccn3)CC2)[C@H]2C(=O)O[C@H](c3ccccc3)[C@H](c3ccccc3)N2[C@@H]1c1ccc(OCCO)cc1 | -0.444
22 | [N-]=[N+]=Nc1ccccc1C[C@]1(C(=O)O)N=C(c2ccc(OCCCO)cc2)O[C@H]1c1ccccc1 | 0.565
23 | C=C(/C(=C/C[C@@H](OC(C)=O)c1ccc(OCCO)cc1)c1cc(C(=O)OC)ccc1OC)C(C)C | -1.83
24 | COc1ccc(NC(=O)O[C@H]2[C@@H]3OC(=O)[C@H](Cc4cccc(Br)c4)C/C=C/C[C@@H](Cc4cccc(Br)c4)C(=O)O[C@H]3[C@@H](OC)O[C@@H]2CO)cc1 | -1.14
25 | [N-]=[N+]=NCc1ccccc1[C@H]1OC(c2ccc(OCCCO)cc2)=N[C@@]1(CCS(=O)(=O)c1ccccc1)C(=O)NCc1ccccc1 | -0.65
26 | COc1cc(NN2C(C(O)C3CCCCC3)C=CC3C(=O)N(C)C(=O)C32)cc(OC)c1OC (stereo not given) | -0.197
27 | O=C1[C@@H]2[C@@H](CC(COc3ccccc3)=C3[C@@H](CCc4ccccc4)OB(O)C[C@@H]32)C(=O)N1Cc1ccccc1 | -3.22
28 | O=C1OCCC=C[C@H]2OC34C=CCN(c5ccc(Cl)cc5)C(=O)[C@H]3N(CCCCCCO)C(=O)[C@@H]4C12 (stereo not given in full) | 1.69
29 | CCOC(=O)C[C@H]1[C@H](OC(=O)c2ccccc2-c2ccccc2)[C@@H](NC(=O)c2ccc3ccccc3n2)c2cc(OCCCO)ccc2N1C(=O)c1ccccc1 | -0.295
30 | COC(=O)[C@@]1(Cc2ccc(OC)cc2)[C@H]2c3cc(C(=O)N4CCCC4)n(Cc4ccc(S(C)(=O)=O)cc4)c3C[C@H]2CN1C(=O)c1ccccc1 | 0.137
31 | C=C[C@@H](C)[C@@H](OC(=O)Nc1ccc(SC)cc1)c1ccc(OCCO)cc1 | -1.08
32 | NCCCCCNC(=O)[C@@H]1C[C@@H]2C(=O)N3CCC[C@H]3C(=O)N2[C@@H]1c1ccc(O)cc1 | -0.42
33 | O=C1OCCC/C=C\[C@H]2OC34C=CCN(c5ccc6ccccc6c5)C(=O)[C@H]3N(CCCO)C(=O)[C@@H]4C12 (stereo not given in full) | 0.392
34 | CC(=O)NCCCC[C@@H]1NC(=O)[C@@H]2C[C@H](C(=O)NCCCCCCN)[C@H](c3cccc(OCCO)c3)N2C1=O | 0.213
35 | COCCOC(=O)N1C(=O)[C@@]2(c3cc(C#CCNC(N)=O)ccc31)[C@H](c1ccc(OCCO)cc1)N1[C@H](c3ccccc3)[C@H](c3ccccc3)OC(=O)[C@H]1[C@@H]2C(N)=O | -1.24
